The subject of test [1] is PRMT1 (protein arginine N-methyltransferase 1). Description: small molecules binding arginine methyltransferase PRMT1 – biochemical, small-molecule microarray, 635 nm fluorescence, primary screen (AID 1088).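 Further: binding of Prmt1 protein to compounds spotted on small-molecule microarray slides.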 The note with it: higher = more signal.
Test [2] is described as follows: growth effects on S. cerevisiae YJM789 – YJM789 clinical isolate, OD600, 24 h, basal, primary screen (AID 1089).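 Further: growth of clinical yeast isolate S. cerevisiae YJM 789 seeded 1000 cells per well; test concentration not given here.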 The note with it: higher = more signal, called active from +8 up or from −8 down.
Test [3] can be described thus: S. pombe growth modifiers, basal conditions – strain 972, OD600, 24 h, no modulator, primary screen (AID 1090).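 Further: basal condition with compound alone and no growth modifier present; test concentration not given here.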 The note with it: S. pombe 972 growth, higher = more signal, called active from +8 up or from −8 down.
Test [4] in a line: budding yeast growth modifiers under rapamycin – strain BY4716, OD600, 96 h, primary screen (AID 1091). Further: test concentration not given here. The note with it: S. cerevisiae BY4716 + rapamycin, higher = more signal, called active from +8 up or from −8 down.
The target of test [5] is Torsin-1A-interacting protein 2 (Homo sapiens) (UniProt Q8NFQ8). As to the kind of experiment: small molecules binding lysate-expressed LULL1 – cell lysate, human LULL1 lysate, 635/667 nm fluorescence, primary screen (AID 1092).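 Further: probe is lysate of COS7 cells overexpressing human LULL1; score merges per-feature 667 nm fluorescence with signal-to-noise.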 The note with it: small-molecule microarray, hLULL1 lysate binding, 635 nm fluorescence; higher = more signal.
Test [6] can be described thus: optical density change of DRC41 E. coli – strain DRC41, OD650, 24 h, E. coli filamentation project, primary screen (AID 1093).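 Further: MC1000 strain lacking acrAB efflux and sulA so SOS filamentation is blocked; test concentration not given here.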 The note with it: E. coli DRC41 growth, higher = more signal, called active from +8 up or from −8 down.
Test [7] in a line: probe aLefty2 binding to arrayed compounds – biochemical, biotinylated probe, 635/667 nm fluorescence, primary screen (AID 1094).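 Further: score merges spot fluorescence near 667 nm with spot signal-to-noise ratio.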 The note with it: small-molecule microarray, higher = more signal.
Test [8] relates to Noggin (protein binding on small-molecule microarray). As to the kind of experiment: small molecules binding Noggin protein – biochemical, 635/667 nm fluorescence, primary screen (AID 1095).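 Further: score merges 667 nm feature fluorescence with signal to noise over triplicate slides.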 The settings on record: 635 nm fluorescence, higher = more signal.
Test [9] deals with Neurogenic locus notch homolog protein 3 (Homo sapiens) (UniProt Q9UM47). Description: small molecules binding NOTCH3 protein – biochemical, 635/667 nm fluorescence, primary screen (AID 1096). The note with it: small-molecule microarray, 635 nm fluorescence, higher = more signal.
Test [10] is described as follows: probe aEGFR binding to arrayed compounds – biochemical, biotinylated probe, 635/667 nm fluorescence, primary screen (AID 1097).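 Further: probe is a biotinylated anti-EGFR antibody binding compounds printed on slides; score combines fluorescence near 667 nm and signal to noise of each spot.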 The settings on record: small-molecule microarray, higher = more signal.
Test [11] deals with Plasmodium falciparum Sir2 (PF13_0152, Sir2A). As to the kind of experiment: Plasmodium falciparum Sir2A binding compounds – biochemical, small-molecule microarray, 635 nm fluorescence, primary screen (AID 1098).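 Further: score merges spot fluorescence intensity with its signal-to-noise ratio.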 The settings on record: fluorescence 635 nm, higher = more signal.
Test [12] is described as follows: probe aDKK1 binding to arrayed compounds – biochemical, biotinylated probe, 635/667 nm fluorescence, primary screen (AID 1099).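 Further: score merges 667nm spot fluorescence with signal to noise across triplicate slides; reference of the scale not given here.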 The settings on record: small-molecule microarray, higher = more signal.
Test [13] is described as follows: probe aCHRDL2 binding to arrayed compounds – biochemical, biotinylated probe, 635/667 nm fluorescence, primary screen (AID 1100). The note with it: small-molecule microarray, higher = more signal.
Test [14] is described as follows: change in splice reporter luminescence, either direction, cell-based, HEK293, spliceosome inhibition project, primary screen (AID 1101).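 Further: HEK293 cells carrying a splicing-competent luciferase reporter gene; test concentration not given here.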 The settings on record: HEK293 splicing luciferase reporter, 24 h, higher = more signal, called active from +8 up or from −8 down. In general terms: A reporter such as luciferase makes a cellular process visible.
In test [15] the target is Fibroblast growth factor 10 (Homo sapiens) (UniProt O15520). As to the kind of experiment: compounds binding fibroblast growth factor 10 – biochemical, small-molecule microarray, 635 nm fluorescence, primary screen (AID 1102). The settings on record: FGF10 binding, fluorescence 635 nm, higher = more signal.
Test [16] concerns glycogen synthase kinase-3 (GSK3A per assay name; protocol says GSK3B). As to the kind of experiment: compounds binding glycogen synthase kinase-3 – biochemical, small-molecule microarray, 635 nm fluorescence, GSK3A, primary screen (AID 1103). Further: the record names both GSK3A and GSK3B. The note with it: fluorescence 635 nm, higher = more signal.
The target of test [17] is Epidermal growth factor receptor (Homo sapiens) (UniProt P00533). As to the kind of experiment: compounds binding epidermal growth factor receptor – biochemical, small-molecule microarray, 635 nm fluorescence, primary screen (AID 1104).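 Further: score merges 667 nm emission intensity with spot signal to noise over triplicate slides.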 The settings on record: EGFR binding, higher = more signal.
Test [18] has as its target Follistatin-related protein 3 (Homo sapiens) (UniProt O95633). Description: compounds binding follistatin-related protein 3 – biochemical, small-molecule microarray, 635 nm fluorescence, primary screen (AID 1105).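 Further: score merges emission near 667 nm and signal to noise per printed spot across three slides.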 The note with it: FSTL3 binding, higher = more signal.
The target in test [19] is Dickkopf-related protein 1 (Homo sapiens) (UniProt O94907). As to the kind of experiment: small molecules binding DKK1 protein – biochemical, small-molecule microarray, 635 nm fluorescence scan, primary screen (AID 1106).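 Further: score merges emission near 667 nm with signal to noise over three replicate slides.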 The settings on record: higher = more signal.
Test [20] deals with Inhibin beta A chain (activin A). Description: small molecules binding activin A – biochemical, small-molecule microarray, 635 nm fluorescence scan, primary screen (AID 1107).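 Further: mouse activin A protein probed at 4.33 µg/mL on printed slides; score merges bound-protein fluorescence near 667 nm with spot signal-to-noise.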 The settings on record: INHBA, higher = more signal.

The source made the active and inactive calls.

Sequence of Neurogenic locus notch homolog protein 3 (Homo sapiens) (Q9UM47 whole entry, looked up): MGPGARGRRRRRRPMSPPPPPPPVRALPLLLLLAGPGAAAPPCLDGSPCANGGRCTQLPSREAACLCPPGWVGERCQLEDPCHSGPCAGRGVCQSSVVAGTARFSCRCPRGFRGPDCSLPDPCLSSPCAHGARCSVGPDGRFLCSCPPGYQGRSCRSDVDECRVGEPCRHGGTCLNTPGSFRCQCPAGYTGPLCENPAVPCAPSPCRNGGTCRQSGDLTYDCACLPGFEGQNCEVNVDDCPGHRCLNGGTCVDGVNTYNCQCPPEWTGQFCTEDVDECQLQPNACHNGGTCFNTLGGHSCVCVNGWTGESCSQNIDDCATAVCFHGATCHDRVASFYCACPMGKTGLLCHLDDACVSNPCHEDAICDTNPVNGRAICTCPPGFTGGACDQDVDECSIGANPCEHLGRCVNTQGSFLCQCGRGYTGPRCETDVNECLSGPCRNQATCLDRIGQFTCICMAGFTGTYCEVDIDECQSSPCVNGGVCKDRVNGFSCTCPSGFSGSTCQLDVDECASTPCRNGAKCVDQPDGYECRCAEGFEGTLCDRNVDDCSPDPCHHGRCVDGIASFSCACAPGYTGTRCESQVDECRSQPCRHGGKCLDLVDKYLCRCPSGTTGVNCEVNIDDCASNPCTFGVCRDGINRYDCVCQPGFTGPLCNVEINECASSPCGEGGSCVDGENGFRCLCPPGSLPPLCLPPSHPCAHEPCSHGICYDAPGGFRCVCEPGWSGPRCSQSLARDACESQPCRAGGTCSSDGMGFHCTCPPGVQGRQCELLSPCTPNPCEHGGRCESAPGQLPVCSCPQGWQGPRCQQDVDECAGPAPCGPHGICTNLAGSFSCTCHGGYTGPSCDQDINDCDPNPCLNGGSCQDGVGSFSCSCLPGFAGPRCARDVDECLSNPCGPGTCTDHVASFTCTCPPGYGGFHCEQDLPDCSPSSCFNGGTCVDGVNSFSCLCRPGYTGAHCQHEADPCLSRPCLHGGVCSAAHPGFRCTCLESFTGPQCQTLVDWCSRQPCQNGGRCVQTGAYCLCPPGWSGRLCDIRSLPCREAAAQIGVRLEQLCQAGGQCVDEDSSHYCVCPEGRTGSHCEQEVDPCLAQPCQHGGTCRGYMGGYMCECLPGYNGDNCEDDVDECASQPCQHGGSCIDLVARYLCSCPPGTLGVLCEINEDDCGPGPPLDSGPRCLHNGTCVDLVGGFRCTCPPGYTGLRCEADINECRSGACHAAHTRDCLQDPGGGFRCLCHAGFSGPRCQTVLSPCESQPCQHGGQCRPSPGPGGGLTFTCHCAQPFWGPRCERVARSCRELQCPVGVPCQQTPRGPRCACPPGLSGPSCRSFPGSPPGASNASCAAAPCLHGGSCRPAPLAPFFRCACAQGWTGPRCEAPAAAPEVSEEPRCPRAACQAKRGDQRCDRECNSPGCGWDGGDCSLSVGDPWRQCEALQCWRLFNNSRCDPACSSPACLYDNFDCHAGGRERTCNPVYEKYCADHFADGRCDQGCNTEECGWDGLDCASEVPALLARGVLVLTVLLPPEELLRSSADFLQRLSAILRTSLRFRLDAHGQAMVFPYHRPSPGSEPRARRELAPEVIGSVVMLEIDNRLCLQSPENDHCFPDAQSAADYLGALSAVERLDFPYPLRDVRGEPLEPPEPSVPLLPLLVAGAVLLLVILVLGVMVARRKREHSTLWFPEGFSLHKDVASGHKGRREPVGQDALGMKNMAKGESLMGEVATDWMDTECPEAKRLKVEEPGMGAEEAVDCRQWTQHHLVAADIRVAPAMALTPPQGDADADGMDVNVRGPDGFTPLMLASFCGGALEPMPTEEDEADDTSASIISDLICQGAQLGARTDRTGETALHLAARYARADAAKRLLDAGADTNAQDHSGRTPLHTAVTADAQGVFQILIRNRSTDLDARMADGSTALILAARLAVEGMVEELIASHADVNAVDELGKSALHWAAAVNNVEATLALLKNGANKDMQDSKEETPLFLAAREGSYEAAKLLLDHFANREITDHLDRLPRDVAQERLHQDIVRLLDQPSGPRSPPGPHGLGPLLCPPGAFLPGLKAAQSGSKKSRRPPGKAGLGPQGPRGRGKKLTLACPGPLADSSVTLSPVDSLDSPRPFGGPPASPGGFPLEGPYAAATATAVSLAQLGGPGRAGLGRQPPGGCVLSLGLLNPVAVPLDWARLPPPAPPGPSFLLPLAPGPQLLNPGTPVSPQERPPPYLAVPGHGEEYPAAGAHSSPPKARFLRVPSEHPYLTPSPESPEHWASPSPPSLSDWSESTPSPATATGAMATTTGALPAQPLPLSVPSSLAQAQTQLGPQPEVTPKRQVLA
Sequence of Epidermal growth factor receptor (Homo sapiens) (P00533 whole entry, looked up): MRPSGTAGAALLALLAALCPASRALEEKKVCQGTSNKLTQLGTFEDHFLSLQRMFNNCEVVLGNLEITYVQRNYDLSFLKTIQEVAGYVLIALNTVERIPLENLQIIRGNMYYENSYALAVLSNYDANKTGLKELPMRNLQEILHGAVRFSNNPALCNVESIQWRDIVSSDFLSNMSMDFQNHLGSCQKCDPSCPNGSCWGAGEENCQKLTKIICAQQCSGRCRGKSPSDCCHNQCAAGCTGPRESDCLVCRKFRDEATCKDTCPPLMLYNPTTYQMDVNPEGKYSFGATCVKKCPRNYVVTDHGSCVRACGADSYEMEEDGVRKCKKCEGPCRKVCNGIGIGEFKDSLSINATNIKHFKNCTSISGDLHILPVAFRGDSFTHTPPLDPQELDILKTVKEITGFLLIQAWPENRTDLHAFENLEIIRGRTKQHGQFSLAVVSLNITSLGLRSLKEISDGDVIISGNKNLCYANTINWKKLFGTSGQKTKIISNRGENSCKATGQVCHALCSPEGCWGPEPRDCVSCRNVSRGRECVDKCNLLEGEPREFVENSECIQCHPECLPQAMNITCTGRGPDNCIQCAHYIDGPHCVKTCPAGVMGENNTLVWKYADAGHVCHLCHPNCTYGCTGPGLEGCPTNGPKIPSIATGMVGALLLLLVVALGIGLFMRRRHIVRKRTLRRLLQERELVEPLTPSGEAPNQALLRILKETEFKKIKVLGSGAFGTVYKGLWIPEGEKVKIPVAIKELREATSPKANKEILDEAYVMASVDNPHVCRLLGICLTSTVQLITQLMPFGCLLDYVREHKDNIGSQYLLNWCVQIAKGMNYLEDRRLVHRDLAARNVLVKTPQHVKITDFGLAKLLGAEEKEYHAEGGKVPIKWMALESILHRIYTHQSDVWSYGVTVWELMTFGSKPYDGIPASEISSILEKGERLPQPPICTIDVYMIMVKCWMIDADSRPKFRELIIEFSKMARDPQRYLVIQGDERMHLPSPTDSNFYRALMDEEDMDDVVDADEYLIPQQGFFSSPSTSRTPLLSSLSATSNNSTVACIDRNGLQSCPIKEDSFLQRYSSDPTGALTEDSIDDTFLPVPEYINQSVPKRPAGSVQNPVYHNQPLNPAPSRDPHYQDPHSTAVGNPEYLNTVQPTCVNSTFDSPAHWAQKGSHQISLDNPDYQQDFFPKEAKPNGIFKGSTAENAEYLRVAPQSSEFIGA
Sequence of Follistatin-related protein 3 (Homo sapiens) (O95633 whole entry, looked up): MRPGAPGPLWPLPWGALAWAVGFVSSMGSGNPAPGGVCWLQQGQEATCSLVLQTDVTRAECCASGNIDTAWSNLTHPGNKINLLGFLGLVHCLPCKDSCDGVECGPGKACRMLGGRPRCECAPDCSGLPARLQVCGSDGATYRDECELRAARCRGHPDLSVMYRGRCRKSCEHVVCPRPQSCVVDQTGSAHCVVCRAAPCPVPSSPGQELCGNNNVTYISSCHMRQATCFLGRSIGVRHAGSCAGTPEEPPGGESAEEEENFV
Sequence of Dickkopf-related protein 1 (Homo sapiens) (O94907 whole entry, looked up): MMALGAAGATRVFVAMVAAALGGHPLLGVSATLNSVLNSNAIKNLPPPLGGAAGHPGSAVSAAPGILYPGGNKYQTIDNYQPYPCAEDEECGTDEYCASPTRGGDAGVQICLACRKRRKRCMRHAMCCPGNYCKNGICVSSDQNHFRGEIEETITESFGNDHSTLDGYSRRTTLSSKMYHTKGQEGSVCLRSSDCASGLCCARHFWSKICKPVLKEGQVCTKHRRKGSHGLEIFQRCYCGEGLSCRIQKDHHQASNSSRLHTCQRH
Sequence of Torsin-1A-interacting protein 2 (Homo sapiens) (Q8NFQ8 whole entry, looked up): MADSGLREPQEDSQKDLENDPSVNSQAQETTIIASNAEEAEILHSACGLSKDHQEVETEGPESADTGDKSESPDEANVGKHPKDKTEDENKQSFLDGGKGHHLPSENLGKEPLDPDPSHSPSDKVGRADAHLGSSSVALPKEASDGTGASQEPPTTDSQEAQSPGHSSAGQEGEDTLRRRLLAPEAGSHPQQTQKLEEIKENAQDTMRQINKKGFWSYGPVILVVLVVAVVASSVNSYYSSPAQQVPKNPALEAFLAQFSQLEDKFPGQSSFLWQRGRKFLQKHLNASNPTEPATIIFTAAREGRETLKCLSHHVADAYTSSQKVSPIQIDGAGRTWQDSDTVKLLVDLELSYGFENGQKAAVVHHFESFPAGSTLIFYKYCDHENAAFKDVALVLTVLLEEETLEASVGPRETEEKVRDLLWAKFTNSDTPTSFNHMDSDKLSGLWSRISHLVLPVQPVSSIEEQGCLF
Sequence of Fibroblast growth factor 10 (Homo sapiens) (O15520 whole entry, looked up): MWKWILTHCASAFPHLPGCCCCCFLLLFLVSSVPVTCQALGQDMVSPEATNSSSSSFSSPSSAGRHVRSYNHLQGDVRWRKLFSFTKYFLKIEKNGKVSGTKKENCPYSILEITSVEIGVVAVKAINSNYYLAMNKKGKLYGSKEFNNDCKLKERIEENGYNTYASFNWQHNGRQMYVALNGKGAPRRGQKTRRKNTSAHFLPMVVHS

For `CCCCC(=C=CC[C@H](O)c1ccc(OCCO)cc1)CCO`, the composite z-score in test [1] is -0.0461; in [5] it was 2.24; in [7] it was -0.179; in [8] it was -0.124; in test [9] it was -0.65; in [10], -0.232. The composite z-score was 0.69 in test [11]; -0.194 in [12]; 0.208 in test [13]; 0.0655 in test [15]; -0.686 in test [16]; -0.709 in test [17]. Moreover, the composite z-score in test [18] was -0.24; in test [19], -0.704; in [20], 0.817. For the same molecule, the z-score in test [2] was -0.879 (inactive); in test [3] it was -0.982 (inactive); in test [4] it was -1.02 (inactive); in test [6], -0.0915 (inactive); in test [14], -0.0149 (inactive).

For the molecule `COC(=O)[C@@H]1N=C(c2ccc(OCCCO)cc2)O[C@@H]1c1ccccc1`, the composite z-score in test [1] is -1.01; in test [5], 1.58; in test [7], -0.149; in [8] it was -0.993; in test [9], -1; in [10], -0.0485. Also, the composite z-score in [11] is 1.76; in test [12] it was 0.311; in [13], 0.725; in test [15], -1.4; in [16], -1.33; in test [17] it was -0.665. For the same molecule, the composite z-score in [18] is -1.22; in test [19] it was -1.71; in test [20] it was -0.0285. In addition, the z-score in [2] is -1.16 (inactive); in test [3], -2.33 (inactive); in test [4], -2.55 (inactive); in [6], 1.11 (inactive); in test [14], -2.07 (inactive).

`CC(C)NC(=O)[C@@]1(c2ccc([N+](=O)[O-])cc2)CC(=O)N(C2CCCCC2)[C@@H]1c1ccc(CO)cc1`: the composite z-score in test [1] was 1.54; in test [5] it was 2.85; in test [7], -0.271; in test [8], 1.77; in [9], 1.07; in test [10], -0.296. Also, the composite z-score in [11] is 1.49; in test [12] it was -0.723; in [13], 0.0339; in test [15], 1.23; in test [16] it was 0.645; in [17], 0.0344. Also, the composite z-score in test [18] was 1.04; in [19], 0.214; in test [20] it was -0.0249. The z-score is 0.359 (inactive) in test [2]; 0.52 (inactive) in [3]; -0.55 (inactive) in test [4]; 1.07 (inactive) in [6]; 0.458 (inactive) in test [14].

In the case of `COc1ccc(CCNC(=O)[C@@]2(c3ccc([N+](=O)[O-])cc3)CC(=O)N(C3CCCCC3)[C@@H]2c2ccc(CO)cc2)cc1`, the composite z-score is 1.29 in [1]; 2.75 in [5]; 0.157 in test [7]; -0.23 in test [8]; 0.627 in [9]; -0.0452 in test [10]. Also, the composite z-score was 0.54 in test [11]; 0.701 in test [12]; 0.806 in test [13]; 0.525 in [15]; 1 in [16]; -0.155 in [17]. The results for the composite z-score in test [18], in test [19] and in [20] were 0.211, 0.214 and 0.249, respectively. The z-score in [2] is 0.812 (inactive); in test [3], -0.501 (inactive); in [4], 0.361 (inactive); in [6], 1.3 (inactive); in test [14], -0.134 (inactive).

With `CC(C)(C)OC(=O)CC[C@@]1(C(=O)NCC(O)CO)N=C(c2ccc(OCCCO)cc2)O[C@@H]1c1ccccc1CN=[N+]=[N-]` (stereo not given in full), the composite z-score was 0.782 in test [1]; 2.89 in test [5]; -0.0691 in test [7]; 0.153 in test [8]; 0.558 in [9]; -0.0229 in test [10]. Moreover, the composite z-score in [11] is 0.552; in test [12] it was 0.726; in test [13], 0.918; in test [15] it was 0.364; in [16], 0.706; in test [17], -0.0699. Further, the composite z-score was 0.335 in test [18], -0.39 in test [19] and 0.349 in test [20]. Further, the z-score is -0.614 (inactive) in test [2]; 0.0076 (inactive) in [3]; -0.753 (inactive) in test [4]; 0.188 (inactive) in test [6]; -0.0605 (inactive) in [14].

The values above are taken from PubChem BioAssay.
